Rows were chosen to be rich in hits. Some 11% of all compounds tested hit in one or more screens of this group.
BAZ2B block – BAZ2B (human) inhibition. Potency, µM (doses to about 114 µM), inactives show top-dose activity change, negative = inhibition, most hits filed as inhibitors. AID 504333. AlphaScreen BAZ2B-H3K14Ac peptide displacement. Q9UIF8. hit rate 4.4% among 360,000; also: potency is read from the fitted curve at half-maximal effect; % is scaled to controls: 0 for no effect and ±100 for the full control effect; nearly all actives have a fitted effect of over 60% in size
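AlphaScreen displacement: compounds (up to 110uM) incubated 30 min at room temperature with a preformed 50 nM BAZ2B/50 nM biotinylated H3K14Ac peptide complex in PBS pH 7.4 with Tween-20. Donor and acceptor beads at 10 ug/mL final added, 20 min light-protected before reading.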
G9a inh – inhibitors of human histone lysine methyltransferase G9a; hit rate 8.8% among 350,000; Q96KQ7; G9a H3K9 monomethylation, AlphaScreen, 2 h; Potency, µM (titrated, usually from 102 µM), without a hit: at the top dose activity, negative = inhibition, hits mostly inhibitors; also: potency is read from the fitted curve at half-maximal effect; % is scaled to controls: 0 for no effect and ±100 for the full control effect; nearly all actives have a fitted effect of over 75% in size
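AlphaScreen detection with an anti-monomethyl H3K9 antibody quantified product after a 2 h room-temperature reaction containing 500 nM biotinylated H3K9 peptide, 20 µM SAM and 20 nM enzyme, which had been preincubated 15 min with compound.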
L3MBTL1 inh – L3MBTL1 (human) inhibition | Potency, µM (doses to about 57.1 µM), inactives show at the highest dose activity, negative = inhibition, hits mostly inhibitors | AlphaScreen L3MBTL1–H3K9me1 peptide binding | hit rate 0.66% among 230,000 | Q9Y468; also: potency is read from the fitted curve at half-maximal effect; % is scaled to controls: 0 for no effect and ±100 for the full control effect; nearly all actives have a fitted effect of over 60% in size
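Displacement of a biotinylated histone H3(1-15) peptide monomethylated at Lys9 (75 nM) from L3MBTL1 (50 nM) was measured by AlphaScreen after a 30 min room-temperature compound incubation; cefsulodin titration served as intraplate control.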
HP1b binding inh – inhibitors of HP1-beta chromodomain binding to methylated histone tails. AlphaScreen HP1-beta / biotin-H3K9me3 peptide binding. P83916. Potency, µM (series often up to 114 µM), inactives show top-dose activity change, negative = inhibition, hits mostly inhibitors. hit rate 0.56% among 390,000. AID 540317; also: potency is read from the fitted curve at half-maximal effect; nearly all actives have a fitted effect of over 70% in size
Target sequence (P83916 whole entry, looked up): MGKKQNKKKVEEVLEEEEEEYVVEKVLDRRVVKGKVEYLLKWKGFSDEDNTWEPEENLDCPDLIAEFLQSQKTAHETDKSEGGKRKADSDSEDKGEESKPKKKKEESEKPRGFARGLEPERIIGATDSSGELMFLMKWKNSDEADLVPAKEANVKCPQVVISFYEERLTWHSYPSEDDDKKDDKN
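Compound inhibition of the preformed complex between 50 nM HP1-beta and 50 nM biotinylated H3K9me3 peptide was read by AlphaScreen. Buffer was PBS pH 7.4 with 0.01% Tween-20. Incubations ran 30 min at room temperature, with 10 ug/mL donor/acceptor beads.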
PI5P4K alpha inh – inhibitors of human PI5P4K alpha; hit rate 1.2% among 330,000; P48426; PI5P4Kalpha enzyme, ADP-Glo luminescence, 60 min; stronger effect = lower value; max response, %; active = max response of -50% or lower; inconclusive = between -30% and -50%; inactive = -30% or higher; also: value at the top dose of about 77 µM; % is scaled to controls: 0 for no effect and ±100 for the full control effect
Target sequence (P48426 whole entry, looked up): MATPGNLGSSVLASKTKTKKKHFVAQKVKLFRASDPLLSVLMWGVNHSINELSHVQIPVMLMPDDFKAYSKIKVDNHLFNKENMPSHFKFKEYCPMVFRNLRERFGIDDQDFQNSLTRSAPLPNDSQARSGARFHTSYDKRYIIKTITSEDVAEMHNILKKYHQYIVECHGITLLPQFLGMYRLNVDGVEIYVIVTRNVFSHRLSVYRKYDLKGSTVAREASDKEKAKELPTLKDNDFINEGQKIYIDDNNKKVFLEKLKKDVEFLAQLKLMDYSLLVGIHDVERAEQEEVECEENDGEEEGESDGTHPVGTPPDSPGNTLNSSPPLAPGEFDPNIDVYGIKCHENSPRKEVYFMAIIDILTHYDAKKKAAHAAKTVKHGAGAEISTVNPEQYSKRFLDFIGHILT
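Quantitative HTS of the MLSMR library against PI5P4Kalpha with substrate. ATP added last at 5 microM final; room temperature, 60 minutes. Remaining ATP depleted, ADP converted and read as luminescence.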
JMJD2A Tudor – blocks the human JMJD2A Tudor domain | O75164 | AlphaScreen JMJD2A-Tudor / H3K4me3 peptide binding | Potency, µM (titrated, usually from 114 µM), for inactives: at the highest dose activity change, negative = inhibition, usual class: inhibitors | hit rate 4.4% among 390,000; also: potency is read from the fitted curve at half-maximal effect; % is scaled to controls: 0 for no effect and ±100 for the full control effect; nearly all actives have a fitted effect of over 50% in size
* marks the source's active call; other numbers are inactive results; ? = inconclusive; / = not tested or not shown; [ ] = remark or other dose. Unless noted, calls follow the shape of the dose curve; as a rule, active = well fitted inhibition curve with a large enough effect; inconclusive = small, poorly fitted or top-dose-only effect; inactive = no such curve, though single readings can be large or run the other way.

SMILES	BAZ2B block	G9a inh	L3MBTL1 inh	HP1b binding inh	PI5P4K alpha inh	JMJD2A Tudor
O=[N+]([O-])c1ccccc1/C=N/N1CCN(c2ccccn2)CC1	13µM*	?	?	-11%	8	?
COc1ccccc1-c1sc2cc3c(cc2c1-c1ccc(OCCN2CCOCC2)cc1)OCO3	/	/	-12%	-24%	48	50µM*
COC(=O)c1cc(O)c(O)c(O)c1	79µM*	40µM*	?	?	-5	20µM*
CCN1C=C(Cc2ccc(F)cc2)C2=C(C1)C(c1ccc(F)cc1)C(C#N)=C(N)O2 (stereo unspecified)	?	?	/	-31%	-2	50µM*
CCc1nnc(NC(=O)CSc2nc(-c3ccc(F)cc3)cc(-c3ccccc3)c2C#N)s1	-3%	3.2µM*	11%	25%	-2	-13%
O=C(CN1CCN(c2ccccc2)CC1)Nc1ccc2c(c1)OCCO2	-18%	-8%	1%	2%	1	-24%
CCOC(=O)C1CCCN(C/C=C/c2ccccc2)C1 (stereo unspecified)	?	40µM*	5%	?	0	22µM*
Nc1c(Cl)ncnc1N/N=C/c1ccccn1	5.6µM*	?	7.9µM*	-19%	-7	28µM*
COc1ccc(-c2ccc(CCC(=O)O)n2Cc2ccco2)cc1	?	/	-11%	-4%	-14	-30%
C=C/C(C)=C/CC1C(=C)CCC2C(C)(C(=O)O)CCCC12C (stereo unspecified)	-34%	5%[12.7 µM]	/	20%	?	56µM*
O=C(COc1ccc(Br)cc1)NNC(=S)NC(=O)c1ccccc1[N+](=O)[O-]	0%	?	13%	-10%	-29	-28%
CCOC(=O)c1c(N)sc2c1CCC(C)C2 (stereo unspecified)	?	?	-3%	-9%	-7	-22%
CC(C)N1CCc2c(sc(NC(=O)c3cc(-c4cccs4)nc4ccccc34)c2C(N)=O)C1	40µM*	11µM*	-11%	-6%	-23	?
C=C(C)CN1C(=O)C(O)(CC(=O)c2ccc3c(c2)OCCO3)c2ccccc21 (stereo unspecified)	3%	4%[12.7 µM]	5%	25%	2	-8%
CCc1ccccc1N(C)C(=O)c1cn(-c2cccc(OC)c2)c(=O)c2ccccc12	-4%	3%[59 µM]	/	3%	/	-24%
O=C(NCCCO)/C(=C\c1ccco1)NC(=O)c1ccc(Br)o1	-2%	28µM*	-4%	32%	4	-12%
CCC(Sc1nc2cc3c(cc2c(=O)n1CCCCCC(=O)NCc1ccc2c(c1)OCO2)OCO3)C(=O)NCCCOC (stereo unspecified)	4%	8%[59 µM]	/	47%	/	-19%
CCOc1ccc(OCCNC2CCCC2)cc1	17%	?	/	?	8	3.2µM*
Cc1ccc(-c2nc(C(=O)NCc3ccc(Cl)cc3)c3n2CCCCC3)cc1	4%	6%[59 µM]	/	16%	/	-7%
Cc1[nH]c2ccccc2c1C(=O)C(C)OC(=O)c1ccccc1NCCO (stereo unspecified)	7%	45µM*	3%	74%	-2	-14%
O=C(N/N=C/c1cc(Cl)cc(Cl)c1O)c1ccncc1	10µM*	-4%	28µM*	49%	-11	22µM*
COc1cc(C(=O)O)nc2ccc([N+](=O)[O-])cc12	50µM*	18µM*	39%	23%	1	-17%[11.4 µM]
O=C(NC1CC1)c1cccc(NC(=O)c2cn3ccccc3n2)c1	4%	10%[2.33 µM]	-3%	-5%	2	40µM*
S=c1[nH]nc(Cc2c[nH]c3ccccc23)o1	-4%	1.6µM*	8%	13%	/	79µM*
CC(C)c1ccc(CN2CCSCC2)cc1	?	/	26%	?	-8	2.8µM*
SMILES	BAZ2B block	G9a inh	L3MBTL1 inh	HP1b binding inh	PI5P4K alpha inh	JMJD2A Tudor
Cc1ccc(NC(=O)c2sc3ncnc(N(C)C4CCCCC4)c3c2C)cc1	2%	?	/	37%	/	-28%
COc1ccc(OC)c(C2/C(=C(/O)c3ccc(C)cc3)C(=O)C(=O)N2Cc2ccco2)c1 (stereo unspecified)	-38%	?	-18%	23%	-1	-2%
O=C(NCCC1=CCCCC1)C(=O)NCc1ccccc1	8%	-43%[59 µM]	-17%	30%	-8	-14%
O=C1CCCCCN1CP(=O)(O)CN1CCCCCC1=O	-11%	50µM*	5%	18%	3	-22%
O=[N+]([O-])c1ccc(/C=N/N2CCN(Cc3ccccc3)CC2)cc1	13µM*	50µM*	?	?	7	45µM*
O=C(Oc1ccc(N(C(=O)c2ccncc2)S(=O)(=O)c2ccc(F)cc2)cc1)c1ccncc1	-12%	45µM*	/	-3%	-5	-15%
CCc1ccc(NC(=O)C(Cc2ccccc2)NS(=O)(=O)c2ccc3c(c2)c(=O)n(C)c(=O)n3C)cc1 (stereo unspecified)	-17%	-30%[59 µM]	/	14%	/	-22%
O=C(CN(CCc1ccccc1)S(=O)(=O)c1ccccc1)NCc1ccc(Cl)cc1	5%	5%[59 µM]	/	59%	/	-9%
Nc1ccc(Nc2nc(-c3ccncc3)cs2)cc1	?	40µM*	/	-31%	/	56µM*
O=C(NNC(=O)c1ccco1)c1ccco1	/	/	/	/	1	/
CCc1nnc(SCc2cccc(Cl)c2)c2cc3sccc3n12	8%	28%[59 µM]	/	55%	/	17%
O=C(CSc1cn(CC(=O)N2CCOCC2)c2ccccc12)Nc1ccccc1F	-8%	-10%[59 µM]	/	6%	/	-9%
CCOc1ccc(-n2c(Cc3cc(=O)[nH]c(=O)[nH]3)nnc2SCc2cccnc2)cc1	-1%	56µM*	-2%	/	/	/
CC(=O)N1c2ccccc2[C@@H](C)[C@@H]1C	1%	13%[0.501 µM]	16%	17%	2	-6%
CCN(CCO)c1nc(SC)nc2c1sc1nc(-c3ccco3)c3c(c12)CCC3	50µM*	?	-24%	6%	20	-10%
COC(=O)c1sccc1S(=O)(=O)N(CC(=O)Nc1cccc(C)c1C)c1ccc(C)c(C)c1	-8%	4%[59 µM]	/	27%	/	-9%
CN1CCC(N(C)C(=S)NC(=O)C23CC4CC(CC(C4)C2)C3)CC1	10%	40µM*	0%	-11%	-25	-4%
COc1ccc(NC(=S)Nc2ccccn2)cc1	-33%	40µM*	/	38%	-2	-8%
